Hit rate of the full screen: of about 360,000 compounds, about 2,100 (0.58%) were called active.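 How the source made its calls: active means inhibition at 20 µM, scaled to each plate's controls, above about 33% (limit read from the data); inactive means the rest.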 Shown is part of a subset that was picked to be rich in actives.
Each compound was assayed against 26S proteasome non-ATPase regulatory subunit 14 (Homo sapiens) (UniProt O00487) (assay: Rpn11 (PSMD14) deubiquitinase inhibitors, primary screen, biochemical, fluorescence polarization, uHTS (AID 588493)). Conditions: human 26S proteasome, Ub4-pepOG fluorescence polarization; at 20 µM; stronger effect = higher value; 20S core pre-blocked with epoxomicin.
Sequence of 26S proteasome non-ATPase regulatory subunit 14 (Homo sapiens) (O00487 whole entry, looked up): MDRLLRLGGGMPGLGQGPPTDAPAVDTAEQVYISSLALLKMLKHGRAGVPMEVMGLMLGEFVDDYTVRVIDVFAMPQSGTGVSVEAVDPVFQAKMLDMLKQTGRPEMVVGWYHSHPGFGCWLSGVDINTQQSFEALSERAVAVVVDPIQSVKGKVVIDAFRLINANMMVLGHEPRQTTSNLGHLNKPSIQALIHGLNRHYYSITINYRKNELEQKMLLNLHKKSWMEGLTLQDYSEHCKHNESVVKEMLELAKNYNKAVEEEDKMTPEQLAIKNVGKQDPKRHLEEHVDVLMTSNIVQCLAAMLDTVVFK
With `COc1ccc(NC(=O)c2ccco2)cc1NC(=O)c1ccc(C#N)cc1F` the inhibition was -5.8% (inactive). With `Cc1ccccc1CSCC(=O)NC(=O)NC(C)(C)C` the inhibition was 4.3% (inactive). With `COc1ccc(CNC(=O)c2nnn(CC(=O)Nc3cc(C)cc(C)c3)c2N)cc1` the inhibition was 58.1% (active). In the case of `Cc1ccc(Cl)cc1NC(=O)COC(=O)C1CCCCC1`, the inhibition is reported as -8.8% (inactive). For `C/C(=N/Nc1nc(-c2ccccc2)c(CC(=O)O)s1)c1ccccc1`, the inhibition was 57.8% (active). For `COCCCNC(=O)c1ccc(CNS(=O)(=O)c2ccc(NC(C)=O)cc2)cc1`, the inhibition was -1.2% (inactive). With `O=C(O)C1C2C=CC(O2)C1C(=O)NCCc1cccc(Cl)c1` (stereo not given) the inhibition was 1% (inactive). In the case of `COCC(=O)N1CCCC(C(=O)c2ccc(C(F)(F)F)cc2)C1` (stereo not given), the inhibition is reported as -0.9% (inactive). With `O=C(OCC(=O)N1CCOCC1)c1ccc(N2CCOCC2)c([N+](=O)[O-])c1` the inhibition was 1.7% (inactive). In the case of `COc1ccc2cc(C(=O)C3CCCN(C(=O)c4sc(C)nc4C)C3)ccc2c1` (stereo not given), the inhibition is reported as 5.8% (inactive). With `Cc1cc(N)n2nc(-c3ccc(C(C)(C)C)cc3)cc2n1` the inhibition was 8.7% (inactive). For `Cc1ccc(NC(=O)Cn2c(C)csc2=O)cc1`, the inhibition was -0.6% (inactive). With `O=C(CCN1CCN(C/C=C/c2ccccc2)CC1)Nc1cccc(F)c1` the inhibition was 2.3% (inactive). In the case of `O=C(CSc1nnc(-c2cccnc2)n1CCc1ccccc1)NCc1ccccc1`, the inhibition is reported as -6.8% (inactive). In the case of `Cc1ccc(CSCC2Nc3ccc(C(=O)N4CCN(c5ccc(F)cc5)CC4)cc3NC2=O)cc1` (stereo not given), the inhibition is reported as 109% (active). For `O=C(O)CCCCOn1ccnc1`, the inhibition was -5.3% (inactive). For `COc1ccc(C(=O)NCc2ccc(Cl)cc2)cc1S(=O)(=O)N1CCCC1`, the inhibition was -4.5% (inactive). For `COc1ccc(Cl)cc1N(CC(=O)N/N=C/c1ccc(OCC(N)=O)cc1)S(C)(=O)=O`, the inhibition was -5.6% (inactive). With `Cc1c(NC(=O)CSc2nnnn2-c2ccc(C(=O)O)cc2)c(=O)n(-c2ccccc2)n1C` the inhibition was -4.2% (inactive). `N#Cc1ccc(C(=O)Nc2cccc3cccnc23)c(F)c1` was tested, and the inhibition was 102% (active). `Cc1nc2ccccc2nc(=O)c1NNc1ccc([N+](=O)[O-])cc1` was tested, and the inhibition was 43.9% (active). `CCOc1cccc(/C=N/N2C(=O)CSC2=S)c1O` was tested, and the inhibition was 32.9% (inactive). For `O=C(N/N=C\c1cccc(Br)c1)c1ccccc1-n1cccc1`, the inhibition was 23.2% (inactive). `COc1ccc(C2N=C(N)N=C(N)N2c2ccccc2)cc1OC` (stereo not given) was tested, and the inhibition was 6% (inactive). In the case of `CCCCN(C=O)c1c(CC)nc2c(OCCC3CCCCC3)cccn12`, the inhibition is reported as 3.8% (inactive).

Reference: PubChem BioAssay AID588493 (Sanford-Burnham Center for Chemical Genomics, 2011)
